Experimental findings from PubChem BioAssay AID588413 (Sanford-Burnham Center for Chemical Genomics, 2011) are described below.

Out of some 340,000 compounds screened, about 2,500 (0.74%) were called active. This is one part of a sample in which actives are shown more often than they occur. Unmarked numbers belong to inactive results.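 Rule for the calls: active = inhibition above about 55% (limit read from the data); inactive = the rest.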

This assay in a line: Gli-Sufu pathway antagonists, primary screen, luciferase luminescence, Sufu-KO-LIGHT cells, uHTS (AID 588413).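 Note: 0% = DMSO-treated cells and 100% = wells with medium but no cells.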 Particulars: Sufu-KO-LIGHT fibroblasts, Gli luciferase reporter luminescence; at 5 µM; active compounds read high. For orientation: In a reporter assay the amount or activity of a reporter protein is the signal.
One may read the inhibition as the change of the read-out against control, counted positive when it falls. For the molecule `CCOc1ccc(-c2cc(C)[n+](CCN(CC)CC)c(-c3ccc(OCC)cc3)c2)cc1`, the inhibition is 77.8% (active). In the case of `CCOP(=O)(OCC)C(NC(=O)c1ccc(OC)cc1)C(Cl)(Cl)Cl` (stereo not given) it was -2.69%; in that of `O=C1/C(=C\c2ccc3c(c2)OCO3)N2CCC1CC2`, 16.5%. With `COc1ccc(NC(=O)c2cn(CCC#N)nc2-c2ccc([N+](=O)[O-])cc2)cc1` the figure was 6.35%. With `CN(C)CC1Oc2ccccc2OC1(O)c1ccccc1` (stereo not given) the figure was -3.73%; with `CC1=CC(=Cc2sc3ccccc3[n+]2C)C=C(C)O1`, 80.9% (active). Turning to `C=CCN(CC=C)C(=O)Nc1ccc(OCC)cc1`, the inhibition is -12.4%. In the case of `O=C(C1CC(=O)N(C2CCCC2)C1)N1CCC2(CC1)OCCO2` (stereo not given) it was -2.84%; in that of `CNC(=O)Nc1ccc(C(O)(C(=O)OC)C(F)(F)F)cc1` (stereo not given), 11.8%. As for `COc1cc(-n2c(=S)[nH]c3ccc(C)cc3c2=O)c(Cl)cc1Cl`, the inhibition is -14.6%. Turning to `Cc1cc(C)c2c(c1)NP(=S)(c1ccccc1)N2` (stereo not given), the inhibition is -6.68%. Turning to `COC(=O)C1=C(c2cc3ccccc3s2)C[C@@H]2CC[C@H]1N2C(=O)NC(C)C`, the inhibition was 9.18%. Take `COc1ccc(-c2nn(CCC#N)cc2C(=O)Nc2ccc(C(C)=O)cc2)cc1`: the inhibition was -28.4%.

Regarding `CCC(C)(O)C(=O)OC1C(=O)OC2CC3C(C)=CC(=O)C(O)C3(C)C3C4(O)OCC23C1C(C)C4O` (stereo not given), the inhibition was 82% (active). In the case of `CCN(CC)CCOC(=O)c1cc2cc(COC)ccc2o1` it was 0.39%. As to `CC[C@H]1CC2CN3CCc4c([nH]c5ccccc45)C(C(=O)OC)(C2)C13` (stereo not given in full), the inhibition was 8.02%. With `CC(C)Nc1nc(Cl)nc(NC(C)C)n1` the figure was 1.26%; with `O=C(O)CCn1cc(C=C2C(=O)NC(=S)NC2=O)c(-c2cccc(Br)c2)n1`, -2.59%; with `CCOP(=O)(OCC)C(NC(=O)c1ccc(C)cc1)C(Cl)(Cl)Cl` (stereo not given), 2.77%. With `CC(=O)OC1C2(CC3N4C(=O)C5(CO)SSC4(CC31O)C(=O)N5C)OC(C)C(C)(C)C2=O` (stereo not given) the figure was 85.7% (active); with `COC(=O)COc1cc(C)cc2oc(=O)c3c(c12)CCCC3`, -1.17%. Consider `Cc1ccnc(-n2c(C)cc(/C=C3\C(=O)NC(=S)N(C)C3=O)c2C)c1`, for which the inhibition is 7.71%. With `CCCCCCCCCCCCn1ccc(=N)cc1` the figure was 87.5% (active); with `N[C@@H](Cc1c[nH]c2ccccc12)c1nnc(SCc2c(F)cccc2Cl)o1`, -1.34%; with `CC1=C2C(=O)C3C(CC=C4CC(OC5OC(O)C(O)C(O)C5CO)CCC43C)C2CCC12OC1CC(C)CNC1C2C` (stereo not given), -0.71%. With `O=C1NC(=O)C(CCc2ccccn2)(Cc2cccc(Cl)c2Cl)C(=O)N1c1ccc(Br)cc1` (stereo not given) the figure was 0.16%. `CCOc1cccc(=NC2CCCCC2)c2c(C)[nH]c(C)c12`: the inhibition is 79% (active). On to `O=C1C2(Cl)C3(Cl)C4(Cl)C(Cl)(Cl)C5(Cl)C3(Cl)C1(Cl)C5(Cl)C24Cl` (stereo not given), for which the inhibition was -3.44%. With `CC(C)CN1CCN(Cc2ccccc2C(F)(F)F)CC1CCO` (stereo not given) the figure was 20.7%; with `Cc1ccccc1NC(=O)COC(=O)c1cc(C)n(C2CC2)c1C`, 0.92%.
